Changes are numbered by the printed parent chain.
What follows are sequences tested against T1, RsmQ (Pseudomonas fluorescens SBW25 plasmid …, UniProt UPI00015066B5 1-62) (assay: SPR (ReDCaT); HBS-EP+ (10 mM HEPES, 150 mM NaCl, 3 mM EDTA, 0.05% v/v Tween 20, pH 7.4), 20 C, Biacore 8K, ReDCaT SA chip; high values mean tight binding). Settings: protein: recombinant; tags: C-terminal TEV site + 6xHis; chain copies: 2; ssDNA.
T1 sequence: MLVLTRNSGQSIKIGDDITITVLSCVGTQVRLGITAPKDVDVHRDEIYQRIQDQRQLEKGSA

| Sequence | binding signal [%Rmax] |
| --- | --- |
| CCATCAAGGAACGATGGTTCGAAGG | 11.7 ± 0.382 |
| CTGCCAGGATGGCGGAGTGAAATGG | 16.2 ± 1.37 |
| GCAACAACACGGACACGTAGGATT | 3.78 ± 1.57 |
| TTCATCAGGATGATGAAAAGGAATAC | 80.5 ± 1.97 |
| GGAATACAGGGACTAGGGAAAAAAT | 3.83 ± 1.08 |
| AATGTCGCAGGATGCGATTCATCAG | 62.7 ± 2.27 |

The sequences below were run against T1, RsmQ (assay: SPR (ReDCaT); 100 nM protein; HBS-EP+ (10 mM HEPES, 150 mM NaCl, 3 mM EDTA, 0.05% v/v Tween 20, pH 7.4), 20 C, Biacore 8K, ReDCaT SA chip; high values mean tight binding). Settings: protein: recombinant; tags: C-terminal TEV site + 6xHis; chain copies: 2; ssDNA.

| Sequence | binding signal [%Rmax] |
| --- | --- |
| CAGGACAGGACAGAGC | 4.87 ± 0.902 |
| CAAGGAGACAGAGCAACAGGA | 3.14 ± 0.795 |
| CAGGAACGGACAGAGC | 6.27 ± 1.5 |
| CAGGAAAGGACAGAGCACGGA | 10.1 ± 0.715 |

Same assay, conditions: protein: recombinant; tags: C-terminal TEV site + 6xHis; chain copies: 2; structured_DNA

| Sequence | binding signal [%Rmax] |
| --- | --- |
| CCGCGCCCGGAAGCGCAAAC | 7.21 ± 0.838 |
| CCGCGCACGGAAGCGCAAAC | 68.3 ± 0.752 |
| CCGCGCACGGAAGCGCAACGGAAC | 70 ± 0.746 |
| CCGCGCAGGGAAGCGCAAAC | 106.2 ± 0.739 |
| CCGCGCCGGAAGCGCAGGAAC | 28.8 ± 0.617 |
| CCGCGCTCGGAAGCGCAAAC | 4.59 ± 0.514 |
| CCGCGCATGGAAGCGCAAAC | 113.5 ± 0.537 |
| CCGCGCACGAAGCGCAAAC | 24.9 ± 0.641 |
| CCGCGCAGGAAGCGCAAAC | 94.4 ± 1.28 |
| CCGCGCACTGAAGCGCAAAC | 1.69 ± 0.298 |

What follows are sequences tested against T2, RsmQ H43A (Pseudomonas fluorescens SBW25 plasmid …, UniProt UPI00015066B5 1-62, H43A) in the same assay as above. Settings: protein: recombinant; tags: C-terminal TEV site + 6xHis; chain copies: 2; structured_DNA.
T2 sequence: T1 sequence with H43A

| Sequence | binding signal [%Rmax] |
| --- | --- |
| CCGCGCACGGAAGCGCAAAC | 50.72 ± 0.382 |
| CCGCGCACGGAAGCGCAACGGAAC | 51.14 ± 0.26 |
| CCGCGCCGGAAGCGCAGGAAC | 12.8 ± 0.157 |
| CCGCGCAGGAAGCGCAAAC | 43.9 ± 0.798 |

Each sequence was assayed against T3, RsmQ R44A (Pseudomonas fluorescens SBW25 plasmid …, UniProt UPI00015066B5 1-62, R44A) in the same assay as above. Settings: protein: recombinant; tags: C-terminal TEV site + 6xHis; chain copies: 2; structured_DNA.
T3 sequence: T1 sequence with R44A

| Sequence | binding signal [%Rmax] |
| --- | --- |
| CCGCGCACGGAAGCGCAAAC | 41.38 ± 0.372 |
| CCGCGCACGGAAGCGCAACGGAAC | 38.8 ± 0.461 |
| CCGCGCCGGAAGCGCAGGAAC | 3.8 ± 0.253 |
| CCGCGCAGGAAGCGCAAAC | 22.1 ± 0.676 |

These sequences were tested against T4, RsmE (Pseudomonas fluorescens SBW25, UniProt A0ACA7PAD1 1-74) in the same assay as above. Settings: protein: recombinant; tags: His tag (pET28a NdeI/XhoI); chain copies: 2; structured_DNA.
T4 sequence: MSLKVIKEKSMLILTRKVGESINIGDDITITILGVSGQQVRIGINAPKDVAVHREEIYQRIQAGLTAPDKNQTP

| Sequence | binding signal [%Rmax] |
| --- | --- |
| CCGCGCACGGAAGCGCAAAC | -4.31 ± 0.212 |
| CCGCGCAGGGAAGCGCAAAC | 47.5 ± 0.0552 |
| CCGCGCATGGAAGCGCAAAC | 30.1 ± 0.204 |

Each sequence was assayed against T1, RsmQ (assay: SPR (ReDCaT); 100 nM protein, run beside RsmE; HBS-EP+ (10 mM HEPES, 150 mM NaCl, 3 mM EDTA, 0.05% v/v Tween 20, pH 7.4), 20 C, Biacore 8K, ReDCaT SA chip; high values mean tight binding). Settings: protein: recombinant; tags: C-terminal TEV site + 6xHis; chain copies: 2; structured_DNA.

| Sequence | binding signal [%Rmax] |
| --- | --- |
| CCGCGCACGGAAGCGCAAAC | 49.1 ± 0.724 |
| CCGCGCAGGGAAGCGCAAAC | 90.1 ± 4.07 |
| CCGCGCATGGAAGCGCAAAC | 107 ± 6.88 |
| CCGCGCAGGAAGCGCAAAC | 98.6 ± 6.21 |
